The record followed here is PubChem BioAssay.

The source made the active and inactive calls.

Assay [1] can be described thus: small molecules captured by biotinylated probe aFSTL3 – biochemical, small-molecule microarray, fluorescence 635/667, stem cell growth factor project, primary screen (AID 1064).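 Further: measures binding of the biotinylated anti-FSTL3 antibody to printed compounds.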 The settings on record: higher = more signal.
Assay [2] in a line: binders from COS7 lysate, DM2A8 probe, primary screen, torsin A project, cell lysate, small-molecule microarray, fluorescence 635/667 (AID 1065). The settings on record: higher = more signal, COS7 lysate expressing mutant human TOR1A.
Assay [3] is described as follows: small molecules captured by biotinylated probe aFGF2 – biochemical, small-molecule microarray, fluorescence 635/667, stem cell growth factor project, primary screen (AID 1067).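 Further: measures binding of biotinylated aFGF2 protein to printed compounds on slides; z-score merges feature fluorescence and signal-to-noise across triplicate slides.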 As to conditions: higher = more signal.
The nature of assay [4]: small molecules captured by biotinylated probe aFGF10 – biochemical, small-molecule microarray, fluorescence 635/667, stem cell growth factor project, primary screen (AID 1071).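 Further: score merges 667 nm spot intensity and signal to noise from triplicate slides.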 As to conditions: higher = more signal.
For assay [5], the target named is Neurogenic locus notch homolog protein 2 (Homo sapiens) (UniProt Q04721). Description: small molecules binding Notch2 protein – biochemical, small-molecule microarray, 635 nm fluorescence, stem cell growth factors, primary screen (AID 1073). The settings on record: higher = more signal.
Assay [6] deals with Pro-neuregulin-1, membrane-bound isoform (Homo sapiens) (UniProt Q02297). Nature of the assay: small molecules binding neuregulin-1 protein – biochemical, small-molecule microarray, fluorescence 635/667, psychiatric disease protein project, primary screen (AID 1075).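 Further: score combines 667 nm spot fluorescence with signal to noise.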 As to conditions: NRG1 binding, 635 nm fluorescence, higher = more signal.
The subject of assay [7] is Neuregulin-1 EGF-like domain. Description: small molecules binding NRG1 EGF domain – biochemical, small-molecule microarray, 635 nm fluorescence, primary screen (AID 1081).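 Further: binding of the protein to compounds printed on small-molecule microarray slides.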 As to conditions: higher = more signal.
Assay [8] in a line: FRG1 expression reporter modulators in myotubes – cell-based, C2C12 myotubes, firefly/Renilla luciferase, luminescence, FRG1 inhibition for FSHD, primary screen (AID 1084). The settings on record: FRG1 promoter luciferase, higher = more signal, called active from +8 up or from −8 down.
A short description of assay [9]: small molecules captured by biotinylated probe aFST – biochemical, small-molecule microarray, fluorescence 635/667, stem cell growth factor project, primary screen (AID 1086).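 Further: score merges 667 nm fluorescence with signal-to-noise of each printed compound spot.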 The settings on record: higher = more signal.
The nature of assay [10]: binders of probe aHhip on microarray, primary screen, stem cell growth factor project, biochemical, small-molecule microarray, fluorescence 635/667 (AID 1087).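 Further: score merges spot fluorescence at 667nm with spot signal to noise ratio.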 As to conditions: higher = more signal.
The test system of assay [11] is PRMT1 (protein arginine N-methyltransferase 1). Description: small molecules binding arginine methyltransferase PRMT1 – biochemical, small-molecule microarray, 635 nm fluorescence, primary screen (AID 1088).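 Further: binding of Prmt1 protein to compounds spotted on small-molecule microarray slides.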 As to conditions: higher = more signal.
The nature of assay [12]: growth effects on S. cerevisiae YJM789 – YJM789 clinical isolate, OD600, 24 h, basal, primary screen (AID 1089).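 Further: growth of clinical yeast isolate S. cerevisiae YJM 789 seeded 1000 cells per well; test concentration not given here.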 The settings on record: higher = more signal, called active from +8 up or from −8 down.
The nature of assay [13]: S. pombe growth modifiers, basal conditions – strain 972, OD600, 24 h, no modulator, primary screen (AID 1090).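 Further: basal condition with compound alone and no growth modifier present; test concentration not given here.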 The settings on record: S. pombe 972 growth, higher = more signal, called active from +8 up or from −8 down.
Assay [14] can be described thus: budding yeast growth modifiers under rapamycin – strain BY4716, OD600, 96 h, primary screen (AID 1091). Further: test concentration not given here. As to conditions: S. cerevisiae BY4716 + rapamycin, higher = more signal, called active from +8 up or from −8 down.
In assay [15] the target is Torsin-1A-interacting protein 2 (Homo sapiens) (UniProt Q8NFQ8). Description: small molecules binding lysate-expressed LULL1 – cell lysate, human LULL1 lysate, 635/667 nm fluorescence, primary screen (AID 1092).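 Further: probe is lysate of COS7 cells overexpressing human LULL1; score merges per-feature 667 nm fluorescence with signal-to-noise.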 As to conditions: small-molecule microarray, hLULL1 lysate binding, 635 nm fluorescence; higher = more signal.
The nature of assay [16]: optical density change of DRC41 E. coli – strain DRC41, OD650, 24 h, E. coli filamentation project, primary screen (AID 1093).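 Further: MC1000 strain lacking acrAB efflux and sulA so SOS filamentation is blocked; test concentration not given here.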 The settings on record: E. coli DRC41 growth, higher = more signal, called active from +8 up or from −8 down.
The nature of assay [17]: probe aLefty2 binding to arrayed compounds – biochemical, biotinylated probe, 635/667 nm fluorescence, primary screen (AID 1094).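 Further: score merges spot fluorescence near 667 nm with spot signal-to-noise ratio.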 As to conditions: small-molecule microarray, higher = more signal.
The test system of assay [18] is Noggin (protein binding on small-molecule microarray). Nature of the assay: small molecules binding Noggin protein – biochemical, 635/667 nm fluorescence, primary screen (AID 1095).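 Further: score merges 667 nm feature fluorescence with signal to noise over triplicate slides.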 The settings on record: 635 nm fluorescence, higher = more signal.
The target of assay [19] is Neurogenic locus notch homolog protein 3 (Homo sapiens) (UniProt Q9UM47). Nature of the assay: small molecules binding NOTCH3 protein – biochemical, 635/667 nm fluorescence, primary screen (AID 1096). The settings on record: small-molecule microarray, 635 nm fluorescence, higher = more signal.
Assay [20] in a line: probe aEGFR binding to arrayed compounds – biochemical, biotinylated probe, 635/667 nm fluorescence, primary screen (AID 1097).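 Further: probe is a biotinylated anti-EGFR antibody binding compounds printed on slides; score combines fluorescence near 667 nm and signal to noise of each spot.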 As to conditions: small-molecule microarray, higher = more signal.

Pro-neuregulin-1, membrane-bound isoform (Homo sapiens), sequence (Q02297 whole entry, looked up, the tested form may be a part, canonical isoform): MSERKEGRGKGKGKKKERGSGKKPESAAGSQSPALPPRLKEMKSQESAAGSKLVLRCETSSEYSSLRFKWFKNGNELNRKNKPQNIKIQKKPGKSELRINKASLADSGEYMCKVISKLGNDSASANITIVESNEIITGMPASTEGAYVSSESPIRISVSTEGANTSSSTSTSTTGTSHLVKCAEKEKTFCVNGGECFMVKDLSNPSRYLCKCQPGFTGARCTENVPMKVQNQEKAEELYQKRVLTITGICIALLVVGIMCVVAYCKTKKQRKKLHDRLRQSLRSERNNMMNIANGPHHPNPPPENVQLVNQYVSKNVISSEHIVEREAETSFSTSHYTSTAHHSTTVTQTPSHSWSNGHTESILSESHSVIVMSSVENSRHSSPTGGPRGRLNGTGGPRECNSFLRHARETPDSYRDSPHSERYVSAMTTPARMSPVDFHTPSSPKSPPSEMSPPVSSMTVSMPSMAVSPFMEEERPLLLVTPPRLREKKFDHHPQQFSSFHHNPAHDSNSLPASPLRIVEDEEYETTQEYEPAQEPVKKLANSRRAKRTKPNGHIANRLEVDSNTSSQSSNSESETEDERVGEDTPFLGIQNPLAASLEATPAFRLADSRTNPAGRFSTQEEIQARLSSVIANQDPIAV
Torsin-1A-interacting protein 2 (Homo sapiens), sequence (Q8NFQ8 whole entry, looked up): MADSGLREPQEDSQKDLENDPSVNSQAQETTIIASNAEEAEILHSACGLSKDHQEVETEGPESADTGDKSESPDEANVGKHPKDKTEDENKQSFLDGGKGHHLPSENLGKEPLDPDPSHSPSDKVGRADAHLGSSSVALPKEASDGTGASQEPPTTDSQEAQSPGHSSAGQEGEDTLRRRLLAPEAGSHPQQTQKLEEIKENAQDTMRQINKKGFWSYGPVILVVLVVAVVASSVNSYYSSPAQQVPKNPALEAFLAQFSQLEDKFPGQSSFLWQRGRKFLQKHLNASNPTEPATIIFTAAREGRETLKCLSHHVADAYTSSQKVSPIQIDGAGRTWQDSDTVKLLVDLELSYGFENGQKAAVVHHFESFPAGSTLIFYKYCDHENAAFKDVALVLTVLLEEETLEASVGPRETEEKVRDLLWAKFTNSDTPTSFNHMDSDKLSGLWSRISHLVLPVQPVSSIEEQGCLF
Neurogenic locus notch homolog protein 2 (Homo sapiens), sequence (Q04721 whole entry, looked up, canonical isoform): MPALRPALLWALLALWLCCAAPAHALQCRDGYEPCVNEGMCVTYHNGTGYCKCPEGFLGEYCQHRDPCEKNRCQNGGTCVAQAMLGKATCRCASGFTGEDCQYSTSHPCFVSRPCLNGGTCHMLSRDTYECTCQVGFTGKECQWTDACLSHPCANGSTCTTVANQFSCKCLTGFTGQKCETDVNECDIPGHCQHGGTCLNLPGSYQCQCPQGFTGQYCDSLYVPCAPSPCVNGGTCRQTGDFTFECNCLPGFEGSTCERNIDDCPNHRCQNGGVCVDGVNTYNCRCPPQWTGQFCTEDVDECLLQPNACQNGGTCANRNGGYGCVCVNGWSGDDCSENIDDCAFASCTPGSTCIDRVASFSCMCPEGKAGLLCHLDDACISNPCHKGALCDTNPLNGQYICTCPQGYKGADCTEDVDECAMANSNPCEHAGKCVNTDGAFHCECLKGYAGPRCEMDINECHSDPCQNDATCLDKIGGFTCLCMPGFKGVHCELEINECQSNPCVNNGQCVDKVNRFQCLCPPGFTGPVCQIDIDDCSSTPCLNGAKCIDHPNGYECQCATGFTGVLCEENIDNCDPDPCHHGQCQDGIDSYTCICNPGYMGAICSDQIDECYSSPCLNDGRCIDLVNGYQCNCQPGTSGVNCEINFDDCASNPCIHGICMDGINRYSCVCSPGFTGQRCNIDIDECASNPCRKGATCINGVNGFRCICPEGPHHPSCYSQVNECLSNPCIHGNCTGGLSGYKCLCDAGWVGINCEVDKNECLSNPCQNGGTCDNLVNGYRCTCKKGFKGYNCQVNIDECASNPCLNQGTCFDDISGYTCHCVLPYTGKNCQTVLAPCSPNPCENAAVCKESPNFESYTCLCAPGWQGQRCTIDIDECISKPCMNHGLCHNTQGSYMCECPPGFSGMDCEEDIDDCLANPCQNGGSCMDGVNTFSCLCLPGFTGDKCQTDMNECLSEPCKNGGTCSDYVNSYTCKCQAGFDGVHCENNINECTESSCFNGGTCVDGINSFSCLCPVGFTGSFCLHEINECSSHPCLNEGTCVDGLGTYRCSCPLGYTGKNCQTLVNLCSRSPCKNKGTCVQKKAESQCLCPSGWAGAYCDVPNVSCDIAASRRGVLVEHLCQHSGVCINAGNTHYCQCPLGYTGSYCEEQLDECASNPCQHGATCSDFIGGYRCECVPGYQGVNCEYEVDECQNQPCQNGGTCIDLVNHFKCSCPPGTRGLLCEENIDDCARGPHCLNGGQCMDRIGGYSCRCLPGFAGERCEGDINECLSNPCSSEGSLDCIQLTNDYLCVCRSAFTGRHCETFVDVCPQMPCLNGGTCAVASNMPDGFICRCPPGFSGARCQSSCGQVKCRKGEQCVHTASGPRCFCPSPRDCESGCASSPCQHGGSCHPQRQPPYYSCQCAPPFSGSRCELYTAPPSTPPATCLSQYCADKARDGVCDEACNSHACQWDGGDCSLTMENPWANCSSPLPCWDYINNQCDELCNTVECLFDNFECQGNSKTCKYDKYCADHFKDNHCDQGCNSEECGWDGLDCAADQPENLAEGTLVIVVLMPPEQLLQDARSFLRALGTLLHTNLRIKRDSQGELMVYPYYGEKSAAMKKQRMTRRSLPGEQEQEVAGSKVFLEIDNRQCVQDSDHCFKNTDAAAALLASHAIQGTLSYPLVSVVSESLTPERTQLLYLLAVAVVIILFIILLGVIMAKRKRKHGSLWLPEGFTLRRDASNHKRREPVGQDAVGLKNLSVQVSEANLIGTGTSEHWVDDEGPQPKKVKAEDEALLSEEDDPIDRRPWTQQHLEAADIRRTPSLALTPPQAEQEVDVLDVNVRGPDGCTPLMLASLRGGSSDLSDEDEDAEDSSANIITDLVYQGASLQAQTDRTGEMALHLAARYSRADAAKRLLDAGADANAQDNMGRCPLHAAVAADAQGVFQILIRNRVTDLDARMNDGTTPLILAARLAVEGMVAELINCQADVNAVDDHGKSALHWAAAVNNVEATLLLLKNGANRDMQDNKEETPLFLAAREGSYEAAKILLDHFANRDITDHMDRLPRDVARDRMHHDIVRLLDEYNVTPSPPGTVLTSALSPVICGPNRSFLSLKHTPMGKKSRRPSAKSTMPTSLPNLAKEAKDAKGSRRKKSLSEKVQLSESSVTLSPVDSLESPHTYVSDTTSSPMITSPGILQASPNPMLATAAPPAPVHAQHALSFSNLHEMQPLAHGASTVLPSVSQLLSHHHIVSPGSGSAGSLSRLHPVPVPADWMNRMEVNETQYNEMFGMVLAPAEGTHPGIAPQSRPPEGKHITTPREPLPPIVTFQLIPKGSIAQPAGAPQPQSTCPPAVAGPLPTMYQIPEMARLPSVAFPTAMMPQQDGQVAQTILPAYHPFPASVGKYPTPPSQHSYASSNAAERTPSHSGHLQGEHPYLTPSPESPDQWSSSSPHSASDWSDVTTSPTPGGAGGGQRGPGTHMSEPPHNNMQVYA

For `Cc1cc(C)c(C(O)C2C=CC3C(=O)N(c4ccccc4)C(=O)C3N2Nc2ccc(C(C)C)cc2)c(C)c1` (stereo not given), the composite z-score is 0.224 in [1]; 0.243 in assay [2]; 0.172 in [3]; 0.941 in [4]; 1.66 in assay [5]; 1.91 in [6]. Also, the composite z-score was found to be 1.25 in assay [7]; 1.37 in assay [9]; 0.128 in assay [10]; 1.57 in assay [11]; 3.42 in [15]; 0.255 in assay [17]. In addition, the composite z-score in [18] was -0.163; in assay [19], 1.03; in [20] it was -0.0172. Moreover, the z-score is 1.44 (inactive) in assay [8]; 1.14 (inactive) in assay [12]; 0.863 (inactive) in assay [13]; 1.26 (inactive) in assay [14]; -1.87 (inactive) in assay [16].
On to `Cc1ccc(S[C@]2(C(=O)O)CC(=O)N(C3Cc4ccccc4C3)[C@@H]2c2ccc(CO)cc2)cc1`, for which the composite z-score in [1] was 0.377; in assay [2] it was 0.477; in assay [3], 0.0015; in [4], -0.179; in [5] it was -0.267; in assay [6], 0.915. The composite z-score in assay [7] was 0.184; in assay [9], -0.117; in assay [10] it was -0.134; in assay [11], 1.04; in [15], 2.98; in assay [17] it was 0.126. The composite z-score in assay [18] was -0.98; in [19], -0.472; in assay [20], -0.185. Also, the z-score in assay [8] is 0.177 (inactive); in [12], 0.137 (inactive); in assay [13] it was -1.36 (inactive); in assay [14] it was 0.448 (inactive); in assay [16], 0.618 (inactive).
On to `COc1cc(OC)c(C(O)C2C=CC3C(=O)N(C)C(=O)C3N2NC(=O)OC(C)(C)C)cc1Br` (stereo not given), for which the composite z-score was 0.411 in assay [1]; -0.381 in [2]; 0.232 in assay [3]; 0.843 in assay [4]; 1.76 in assay [5]; 1.85 in [6]. In addition, the composite z-score was determined as 1.37 in assay [7]; 1.84 in [9]; 0.0522 in [10]; 1.54 in assay [11]; 3.39 in assay [15]; 0.368 in assay [17]. Further, the composite z-score in assay [18] is 0.137; in [19], 1.02; in [20] it was 0.128. For the same compound, the z-score was -0.612 (inactive) in [8]; 0.24 (inactive) in assay [12]; -0.324 (inactive) in assay [13]; 0.828 (inactive) in [14]; -0.188 (inactive) in [16].
`[N-]=[N+]=NCc1ccccc1[C@H]1OC(c2ccc(OCCCO)cc2)=N[C@@]1(CCS(=O)(=O)c1ccccc1)C(=O)N1CCCCC1`: the composite z-score in assay [1] came to 0.974; in assay [2] it was 1.28; in [3], 0.248; in assay [4] it was 0.4; in assay [5], 1.51; in assay [6] it was 1.79. Further, the composite z-score is 1.33 in assay [7]; 1.42 in assay [9]; -0.191 in assay [10]; 1.55 in assay [11]; 3.34 in [15]; 0.574 in assay [17]. Moreover, the composite z-score in [18] was 0.876; in [19] it was 0.992; in assay [20], 0.283. The z-score in assay [8] is 0.225 (inactive); in assay [12] it was 0.341 (inactive); in assay [13], -0.0527 (inactive); in [14] it was 3.75 (inactive); in [16] it was -0.334 (inactive).
As to `CCOC(=O)C[C@H]1[C@H](OC(=O)c2ccccc2-c2ccccc2)[C@@H](NC(=O)C2CCCCC2)c2cc(OCCCO)ccc2N1C(=O)Cc1ccc(OC)cc1`, the composite z-score in [1] is 0.0253; in assay [2], 0.154; in [3] it was -0.0636; in [4] it was 0.253; in assay [5], 0.231; in [6] it was -0.0991. Moreover, the composite z-score in [7] was -0.163; in assay [9], 0.169; in [10], -0.12; in assay [11], 0.143; in assay [15], 0.735; in assay [17], -0.132. Further, the composite z-score was 0.159 in assay [18], -0.292 in [19] and -0.139 in [20]. Moreover, the z-score is 0.277 (inactive) in [8]; -0.93 (inactive) in assay [12]; -0.0289 (inactive) in assay [13]; -0.144 (inactive) in [14]; -1.05 (inactive) in assay [16].
